# Test results: the antibiotic and cytotoxicity screens of Wong et al. (2023)
# Out of some 39,000 compounds screened, about 3,300 (8.5%) were called active. For the sample, actives were picked, then their nearest neighbours and some compounds at random.
# Test system: HepG2
# Assay: cytotoxicity call (relative viability < 0.9)
# Conditions: 10 µM
row,Structure (SMILES),cytotoxicity call
1,COc1ccc(CNC(=O)C[C@@H]2C[C@@H]3c4cc(NS(=O)(=O)c5ccc(F)cc5)ccc4O[C@@H]3[C@@H](CO)O2)cc1,inactive
2,CN(CC(=O)NC1CCCC1)S(=O)(=O)c1ccc2c(c1)c(=O)n(C)c(=O)n2C,inactive
3,CCCNC(=O)N1C[C@H](C)[C@H](OC)CN(C)C(=O)c2ccc(NS(=O)(=O)CC(F)(F)F)cc2OC[C@@H]1C,inactive
4,C[C@@H]1CN([C@@H](C)CO)C(=O)c2cc(NC(=O)C3CCCCC3)ccc2O[C@@H]1CN(C)Cc1ccc(-c2ccccc2)cc1,active
5,CC(C)NC(=O)N(C)C[C@H]1Oc2ccc(NC(=O)Nc3ccc4c(c3)OCO4)cc2C(=O)N([C@@H](C)CO)C[C@@H]1C,inactive
6,C[C@@H]1CN([C@H](C)CO)C(=O)c2cccc(NC(=O)NC3CCCCC3)c2O[C@@H]1CN(C)Cc1ccc(Oc2ccccc2)cc1,inactive
7,O=C(Cc1ccncc1)Nc1ccc2c(c1)[C@H]1C[C@H](CC(=O)N3CCc4ccccc4C3)O[C@@H](CO)[C@H]1O2,inactive
8,C[C@@H]1CN([C@H](C)CO)C(=O)Cc2cc(NC(=O)CCN3CCOCC3)ccc2O[C@H]1CN(C)S(=O)(=O)c1cccs1,inactive
9,COc1ccc(NC(=O)Nc2ccc3c(c2)[C@@H]2C[C@@H](CC(=O)N4CCN(C)CC4)O[C@@H](CO)[C@@H]2O3)cc1,inactive
10,CN1CCN(C(=O)C[C@@H]2CC[C@H]3[C@@H](COC[C@@H](O)CN3Cc3ccc(Oc4ccccc4)cc3)O2)CC1,inactive
11,C[C@@H]1CN([C@H](C)CO)C(=O)c2cccc(NC(=O)c3ccncc3)c2O[C@H]1CN(C)Cc1ccc(C(=O)O)cc1,inactive
12,CC(C)C[C@@H](NC(=O)CCN)C(=O)O,active
13,C[C@H](CO)N1C[C@H](C)[C@@H](CN(C)Cc2ccc(F)cc2)Oc2cc(C#CC3CC3)ccc2S1(=O)=O,inactive
14,C=CCN1C(=O)[C@]2(O[C@H](CCn3cc(CCO)nn3)[C@@H]([Si](C)(C)c3ccc(OC)cc3)[C@@H]2C)c2cc(N3CCC3=O)ccc21,inactive
15,COc1ccc(S(=O)(=O)Nc2cccc3c2O[C@H](CN(C)S(=O)(=O)c2ccc(C)cc2)[C@H](C)CN([C@H](C)CO)C3=O)cc1,inactive
16,C[C@H]1CN([C@@H](C)CO)C(=O)c2cc(NC(=O)c3ccncc3)ccc2O[C@H]1CN(C)Cc1ccc(Oc2ccccc2)cc1,inactive
17,CC(C)C(=O)Nc1ccc([N+](=O)[O-])c(C(F)(F)F)c1,active
18,C[C@@H]1CCCCO[C@@H](CN(C)Cc2ccc(C(F)(F)F)cc2)[C@@H](C)CN([C@H](C)CO)C(=O)c2cc(NC(=O)Nc3ccc(C(F)(F)F)cc3)ccc2O1,inactive
19,CC(C)(C)S(=O)N1Cc2cc(C(=O)NCc3ccc4c(c3)OCO4)nc(-c3cccc(-c4cccc(F)c4)c3)c2[C@H]1CCO (stereo partly specified),active
20,Cc1ccc(S(=O)(=O)N(C)C[C@@H]2Oc3ccc(NC(=O)CCCN(C)C)cc3CC(=O)N([C@H](C)CO)C[C@H]2C)cc1,inactive
21,C[C@H]1CN([C@@H](C)CO)C(=O)CCCn2nncc2CO[C@H]1CN(C)S(=O)(=O)c1ccc(Oc2ccccc2)nc1,inactive
22,C[C@@H]1CN([C@H](C)CO)C(=O)c2cc(NS(=O)(=O)c3cccs3)ccc2O[C@H]1CN(C)S(=O)(=O)c1cccs1,active
23,C=c1ccccc1=C1NN=C(CN2CCCC2)O1,inactive
24,Cc1ccc(NC(=O)[C@@H]2[C@@H]3CC/C=C\CC/C=C/CC[C@@H]32)cc1C,inactive

row,Structure (SMILES),cytotoxicity call
1,NNC(=O)CNc1ccc2c(c1)OCO2,inactive
2,Cc1c(C(=O)Nc2ccc3ccccc3c2)oc2ccccc12,active
3,OC[C@H]1CC[C@@H]2O[C@H](CCc3ccc(C#CCc4ccccc4)cc3)[C@H](n3cc(-c4ccccc4)nn3)C[C@@H]2O1,inactive
4,NC[C@H](c1ccco1)N1CCc2ccccc2C1,inactive
5,COc1cccc(C#Cc2cnc3c(c2)C(=O)N([C@H](C)CO)C[C@H](C)[C@H](CN(C)C(=O)C2CCOCC2)O3)c1,inactive
6,Cc1noc(C)c1NC(=O)Nc1ccc2c(c1)C(=O)N([C@@H](C)CO)C[C@H](C)[C@@H](CN(C)Cc1ccc(C(F)(F)F)cc1)OCCCC[C@H](C)O2,inactive
7,COc1ccc2c3c(n(c2c1)C)[C@@H](CO)N(C[C@]13CN(C1)C(=O)c1ccncc1)C(=O)C1CCCCC1,inactive
8,C[C@@H]1CN([C@@H](C)CO)C(=O)c2cc(NC(=O)Cn3cnnn3)ccc2O[C@H]1CN(C)S(=O)(=O)c1cn(C)cn1,inactive
9,COc1ccc(CCNC(=O)[C@@]2(Sc3ccc(C)cc3)CC(=O)N(Cc3cc(C(F)(F)F)cc(C(F)(F)F)c3)[C@@H]2c2ccc(CO)cc2I)cc1,inactive
10,O=C(NO)c1ccc(C(=O)N/N=C/c2ccc(B(O)O)cc2)cc1,inactive
11,C[C@@H]1CN([C@H](C)CO)C(=O)c2cccc(NC(=O)C3CC3)c2O[C@H]1CN(C)Cc1ccc(Oc2ccccc2)cc1,inactive
12,N=C(C[n+]1ccccc1)NO,active
13,N#CC(=Cc1ccc(O)c(O)c1)C(N)=O,inactive
14,C[C@@H]1CCCCO[C@H](CN(C)Cc2ccc(C(F)(F)F)cc2)[C@H](C)CN([C@H](C)CO)C(=O)c2cc(NC(=O)c3ccccc3)ccc2O1,inactive
15,COc1ccc(S(=O)(=O)Nc2ccc3c(c2)C(=O)N([C@@H](C)CO)C[C@H](C)[C@@H](CN(C)S(=O)(=O)c2ccc(Cl)cc2)OCCCC[C@H](C)O3)cc1,active
16,C[C@@H]1CN([C@H](C)CO)C(=O)Cc2cc(NS(=O)(=O)c3ccccc3)ccc2O[C@@H]1CN(C)S(=O)(=O)c1cccs1,inactive
17,C[C@@H]1CN([C@@H](C)CO)C(=O)c2cccc(NS(=O)(=O)c3cn(C)cn3)c2O[C@H]1CN(C)CC1CC1,inactive
18,C[C@H](CO)N1C[C@H](C)[C@H](CN(C)Cc2ccc(C(=O)Nc3ccccc3N)cc2)Oc2ccc(NS(=O)(=O)c3cn(C)cn3)cc2C1=O,inactive
19,C[C@H](CO)N1C[C@H](C)[C@@H](CN(C)Cc2ccc(Cl)c(Cl)c2)Oc2ccc(NC(=O)Cn3cnnn3)cc2CC1=O,inactive
20,[Fe+3].CC/1=C(CCC(=O)O)/C/2=C/c3[nH]c(c(c3CCC(=O)O)C)/C=C/3\N=C(/C=C/4\N=C(\C=C1/N2)C(=C4C)C=C)C(=C3C)C=C,active
21,C[C@@H]1CN([C@@H](C)CO)C(=O)c2cc(N(C)C)ccc2O[C@@H](C)CCCCO[C@@H]1CN(C)Cc1ccc(C(F)(F)F)cc1,inactive
22,CC(C)NC(=O)N(C)C[C@H]1Oc2cc(C#Cc3cccc(F)c3)ccc2S(=O)(=O)N([C@H](C)CO)C[C@H]1C,inactive
23,C[C@@H]1CN([C@H](C)CO)C(=O)c2cc(NC(=O)Nc3ccccc3)ccc2O[C@@H](C)CCCCO[C@@H]1CN(C)Cc1ccccc1,active
24,C[C@@H]1CN([C@@H](C)CO)C(=O)c2cc(C#CC3CC3)cnc2O[C@H]1CN(C)S(=O)(=O)c1cccc(F)c1,inactive

row,Structure (SMILES),cytotoxicity call
1,COc1ccc(NC(=O)N(C)C[C@H]2Oc3c(NC(=O)Nc4ccc(C(F)(F)F)cc4)cccc3C(=O)N([C@@H](C)CO)C[C@H]2C)cc1,active
2,Cc1ccc(Oc2nnc(-c3cccs3)c3ccccc23)cc1,inactive
3,C[C@H](CO)N1C[C@H](C)[C@@H](CN(C)C(=O)Nc2cc(F)ccc2F)Oc2cc(/C=C/c3ccccc3)ccc2S1(=O)=O,inactive
4,CC(C)[Si](C#CCCc1ccccc1)(O[C@H](c1ccccc1)c1cn(Cc2ccccc2)nn1)C(C)C,inactive
5,O=C(C[C@H]1C[C@@H]2c3cc(NS(=O)(=O)c4ccc(F)cc4)ccc3O[C@@H]2[C@@H](CO)O1)NCc1ccc(Oc2ccccc2)cc1,active
6,O=C(CCCCCC(=O)Nc1ccccc1O)N/N=C/[C@H](O)[C@@H](O)[C@@H](O)[C@H](O)C(=O)O,inactive
7,CCNC(=O)C[C@H]1C=C[C@@H](NC(=O)C2CC2)[C@@H](CO)O1,inactive
8,C[C@H]1CN([C@@H](C)CO)C(=O)c2cc(NC(=O)Cc3cn(C)c4ccccc34)ccc2O[C@@H]1CN(C)C(=O)Nc1cccc2ccccc12,inactive
9,Cc1ccc(S(=O)(=O)N(C)C[C@H]2Oc3c(NS(C)(=O)=O)cccc3C(=O)N([C@H](C)CO)C[C@@H]2C)cc1,inactive
10,Cc1noc(C)c1NC(=O)Nc1ccc2c(c1)C(=O)N([C@H](C)CO)C[C@@H](C)[C@@H](CN(C)Cc1ccc(C(F)(F)F)cc1)OCCCC[C@@H](C)O2,inactive
11,COc1ccc(S(=O)(=O)N(C)C[C@@H]2Oc3ccc(NC(=O)CCCN(C)C)cc3CC(=O)N([C@H](C)CO)C[C@@H]2C)cc1,inactive
12,Cc1noc(C)c1S(=O)(=O)Nc1ccc2c(c1)CC(=O)N([C@H](C)CO)C[C@@H](C)[C@@H](CN(C)S(=O)(=O)c1ccc(Cl)cc1)O2,inactive
13,C[C@@H]1CN([C@H](C)CO)C(=O)Cc2cc(NC(=O)Nc3ccccc3)ccc2O[C@H]1CN(C)Cc1ccc(Oc2ccccc2)cc1,active
14,C[C@@H]1CN([C@H](C)CO)C(=O)c2cc(C#Cc3cccnc3)cnc2O[C@H]1CN(C)S(=O)(=O)c1ccccc1F,inactive
15,O=C(C[C@@H]1C=C[C@H](NC(=O)c2ccc(F)cc2)[C@H](CO)O1)NCc1ccncn1,inactive
16,C[C@@H]1CCCCO[C@H](CN(C)S(=O)(=O)c2ccccc2)[C@H](C)CN([C@@H](C)CO)C(=O)c2cc(NC(=O)C3CCCCC3)ccc2O1,inactive
17,C[C@@H]1CCCCO[C@@H](CN(C)S(=O)(=O)c2cccs2)[C@@H](C)CN([C@@H](C)CO)C(=O)c2cc(NC(=O)C3CCCCC3)ccc2O1,inactive
18,C[C@@H]1CN([C@H](C)CO)C(=O)c2cc(NS(=O)(=O)c3cn(C)cn3)ccc2O[C@@H](C)CCCCO[C@@H]1CN(C)C(=O)CCCN(C)C,inactive
19,Cc1ccc(S(=O)(=O)Nc2ccc3c(c2)C(=O)N([C@@H](C)CO)C[C@@H](C)[C@@H](CN(C)Cc2ccc(Oc4ccccc4)cc2)O3)cc1,active
20,COc1ccc(S(=O)(=O)N[C@@H](CNc2nc(C)nc(N3CCC(c4ccc5c(n4)NCCC5)CC3)c2C)C(=O)O)cc1,active
21,CC(C)NC(=O)N(C)C[C@H]1OCCCC[C@H](C)Oc2ccc(NC(=O)Nc3ccc(F)cc3)cc2C(=O)N([C@H](C)CO)C[C@@H]1C,inactive
22,C[C@@H]1CCCCO[C@H](CN(C)S(=O)(=O)c2cccs2)[C@@H](C)CN([C@@H](C)CO)C(=O)c2cc(NC(=O)c3ccccc3)ccc2O1,inactive
23,Cc1ccc2nc(-c3ccncc3)cc(-c3ccccc3)c2c1,inactive
